# High-throughput results as filed in PubChem BioAssay.
# KDM5B inh – blocks human KDM5B histone demethylase activity; KDM5B demethylase, FDH-coupled NADH fluorescence (FDH is formaldehyde dehydrogenase); Potency, µM (titrated, usually from 57.7 µM), hits mostly inhibitors; Q9UGL1; 220,000 compounds, 2.6% hits; active means well fitted inhibition curve with a large enough effect; inconclusive means small, poorly fitted or top-dose-only effect; inactive means no such curve, though single readings can be large or run the other way; further: nearly all actives have a fitted effect of over 70% in size
# Target sequence (Q9UGL1 whole entry, looked up): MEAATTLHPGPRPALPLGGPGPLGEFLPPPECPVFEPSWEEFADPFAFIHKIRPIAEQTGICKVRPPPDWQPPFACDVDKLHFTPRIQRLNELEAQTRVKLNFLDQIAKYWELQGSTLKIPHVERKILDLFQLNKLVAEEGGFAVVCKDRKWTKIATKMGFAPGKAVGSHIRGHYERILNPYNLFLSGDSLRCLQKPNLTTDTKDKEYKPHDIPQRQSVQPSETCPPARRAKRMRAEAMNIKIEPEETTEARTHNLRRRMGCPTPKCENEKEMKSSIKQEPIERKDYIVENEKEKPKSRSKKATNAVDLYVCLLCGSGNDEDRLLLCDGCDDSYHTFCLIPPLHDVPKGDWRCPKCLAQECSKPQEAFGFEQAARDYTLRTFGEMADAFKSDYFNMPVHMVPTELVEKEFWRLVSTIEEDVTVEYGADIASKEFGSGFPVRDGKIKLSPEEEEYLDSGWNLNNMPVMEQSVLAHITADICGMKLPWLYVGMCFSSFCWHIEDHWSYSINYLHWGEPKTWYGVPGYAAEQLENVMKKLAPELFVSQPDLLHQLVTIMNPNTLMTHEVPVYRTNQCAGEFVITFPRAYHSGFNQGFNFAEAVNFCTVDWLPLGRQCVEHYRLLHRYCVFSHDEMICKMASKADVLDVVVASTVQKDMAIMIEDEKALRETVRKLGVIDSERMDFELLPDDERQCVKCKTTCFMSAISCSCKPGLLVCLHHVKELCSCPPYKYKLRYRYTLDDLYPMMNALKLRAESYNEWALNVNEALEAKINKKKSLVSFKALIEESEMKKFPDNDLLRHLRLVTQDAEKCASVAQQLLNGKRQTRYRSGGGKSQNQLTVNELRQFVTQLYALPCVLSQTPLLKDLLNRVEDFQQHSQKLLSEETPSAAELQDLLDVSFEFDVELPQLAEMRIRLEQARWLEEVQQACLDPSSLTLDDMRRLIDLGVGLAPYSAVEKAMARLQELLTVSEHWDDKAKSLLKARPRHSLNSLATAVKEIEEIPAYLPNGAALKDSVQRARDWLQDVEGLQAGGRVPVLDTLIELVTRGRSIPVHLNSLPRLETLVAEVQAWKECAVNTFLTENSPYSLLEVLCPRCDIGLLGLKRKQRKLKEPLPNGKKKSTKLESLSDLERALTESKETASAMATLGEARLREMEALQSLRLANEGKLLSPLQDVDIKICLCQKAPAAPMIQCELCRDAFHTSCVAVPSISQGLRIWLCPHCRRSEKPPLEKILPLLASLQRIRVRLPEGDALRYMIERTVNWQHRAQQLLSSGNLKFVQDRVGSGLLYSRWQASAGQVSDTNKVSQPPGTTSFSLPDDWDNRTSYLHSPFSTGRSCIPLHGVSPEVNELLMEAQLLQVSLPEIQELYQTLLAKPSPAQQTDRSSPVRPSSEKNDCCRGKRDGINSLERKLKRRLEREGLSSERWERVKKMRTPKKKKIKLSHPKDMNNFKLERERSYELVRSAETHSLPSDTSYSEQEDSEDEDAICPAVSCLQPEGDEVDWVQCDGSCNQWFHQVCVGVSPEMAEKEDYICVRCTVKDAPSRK
#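 Here, H3K4me3 peptide (12.5 µM in substrate mix) is demethylated by KDM5BΔAP, 200 nM final, after 10 min compound exposure. Formaldehyde product is coupled through FDH (0.25 U/mL in mix) to NADH fluorescence; 30-min ΔRFU feeds dose-response curves.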
# IP6K1 inhibitor – blocks human inositol hexakisphosphate kinase 1. IP6K1 kinase, ADP-Glo luminescence, 2 h; active compounds read low. Q92551. activity change, % (series mostly up to about 58 µM). 140,000 compounds, 0.81% hits; in the data active means activity change below about -25%
#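 ADP-Glo luminescence measures ADP made by human IP6K1 during a 2 h RT reaction with ATP/IP6 (mix at 1.3 mM/130 uM); top library doses 57.5 and 19.1 uM final.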
# A number is an active result; 0 = inactive; ? = inconclusive; - = not tested or not shown; ! = not confirmed by another sample. Only some compounds are listed: those with a hit (about 2.8% of all), similar ones and a draw of the others.
SMILES,KDM5B inh,IP6K1 inhibitor
COc1ccc(-c2ccc3ncc(Nc4cccc(F)c4)n3n2)cc1OC,0,0
CN(C(=O)[C@@H]1C[C@H](c2ccc(F)cc2)N([S+](=O)([O-])C2CC2)C1)c1ccccc1,0,0
COc1ccc2[nH]cc(CCNC(=O)C3CC(=O)N(c4n[nH]c5cccc(F)c45)C3)c2c1 (stereo not drawn),22µM,0
O=C(NCCc1ccccc1)c1cc(-c2ccncc2)nc2ccccc12,0,-
CC(C)NC(=O)C[C@@H]1c2nc(NC(=O)c3ccc(C(C)(C)C)cc3)sc2C[C@@H]2[C@](C)(CO)[C@H](O)CC[C@]21C,31.6µM,0
CN(C)CCNC(=O)C[C@@H]1O[C@H](CNS(=O)(=O)c2ccc(Cl)cc2)[C@@H](O)[C@H]1O,0,0
Cc1noc(C)c1CN1CCc2nc(C(=O)Nc3cccc(C(F)(F)F)c3)oc2CC1,25µM,0
CC(C)C(=O)Nc1ccc(C2(C(=O)N(C)C)CCC2)cc1,0,0
COc1cc2c(cc1-c1c(C)noc1C)ncc1[nH]c(=O)n(C(C)c3ccccn3)c12 (stereo not drawn),-,0
CC(C)c1ccccc1OCC(=O)c1ccc2c(c1)N(CC(=O)NCC1CC1)C(=O)CO2,0,0
Cc1cc2ncc(C(=O)NCc3cccc(F)c3)cn2n1,-,0
Cn1c(=O)c2ccnn2c2ccc(C(=O)NCCN3CCC(N4CCCCC4)CC3)cc21,28µM,0
COc1ccc(CN2C(=O)[C@@H]3C[C@@H](CN3C(=O)c3ccc(Cl)cc3)Oc3ccccc32)cc1,0,0
CN(C)C[C@@H]1CN(C)C[C@H]1NC(=O)c1cc(F)ccc1Cl,0,0
COc1ccc(N2C(=O)CSC23CCN(C(=O)c2ccccc2Br)CC3)cc1,35µM,0
CCn1c(C2CCN(C(=O)[C@@H](N)Cc3cnc[nH]3)CC2)nn(C)c1=O,0,0
CC(C)(C)CC(=O)NCC(O)c1ccccc1C(F)(F)F (stereo not drawn),0,-
N#Cc1cccc(CN[C@H]2[C@H](O)[C@H](O)C[C@@H]2c2ccc(N3CCOCC3)nc2)c1,?,0
CC(C)(C)c1ccc(NC(=O)c2nccnc2N)cc1,0,-
CCc1nnc(CN(CC)C(=O)c2ccc3nc(-c4ccccc4)cn3c2)o1,28µM,0
Cc1ccccc1-c1cnc2[nH]cc(CC(=O)NCc3ccccc3)c2c1,0,0
CC1(CNCc2ccccc2)COc2ccc(C(=O)NCc3ccncc3)cc2N1 (stereo not drawn),?,0
COCCN1CCC2(C1)CN(C)c1ccc(C(=O)Nc3ccc(OC)cc3)cc12 (stereo not drawn),?,0
O=C(O)CN1CCN(Cc2ccc(OCCc3ccccc3)cc2)CC1=O,25.1µM,0
N#Cc1ccc(OC(=O)c2cc(-c3ccc(Cl)cc3)on2)cc1,0,0
SMILES,KDM5B inh,IP6K1 inhibitor
O=C(Nc1cccnc1)c1cnc2c(c1)N(Cc1ccccc1)CCC2,35.5µM,0
COC[C@@H]1CN(c2cnccn2)C[C@H]1C(=O)N1CCc2ccccc2C1,20µM,0
O=C(c1ccccc1)N(Cc1ccc2cc[nH]c2c1)C1CC1,0,-
COc1ccc(-c2ccnc3nc(Cc4ccc(F)cc4)nn23)cc1,0,0
Cc1ccc(CNC(=O)N2CCCC(CN3CCCC3)CC2)cc1 (stereo not drawn),?,0
CCc1ccc(NC(=O)C2CCN(c3cc(C(F)(F)F)ncn3)CC2)cc1,?,0
CCOC(=O)[C@@H]1CN(C(=O)c2cc3ccccc3s2)[C@H]2c3ccccc3O[C@@H]12,-,0
Cc1ccc(OCCC2CCN(C(=O)CCn3nc(C)cc3C)C2)cc1 (stereo not drawn),0,0
Cc1cc(OC(=O)c2ccc(CSc3ccc(Cl)cc3)cc2)cc(C(C)C)c1,0,-
Cc1noc(-c2cccc(F)c2)c1C(=O)NCCCCc1ccccc1,0,0
CC(=O)N1CCC(N2CC[C@H](c3nc4ccccc4s3)C2)CC1,32µM,0
Cn1cc(CC(=O)N2CCCc3ncc(C(=O)Nc4cccc(C(F)(F)F)c4)cc32)c2ccccc21,22.4µM,0
CCOCCOC1CCN(C(=O)c2ccc3[nH]ccc3c2)CC1,0,0
Cc1oc2ccn(Cc3ccc(F)cc3)c(=O)c2c1C(=O)N1CCN(c2ccccn2)CC1,22.4µM,0
COc1ccc(-c2cc(-c3cccc(NC(C)=O)c3)cn3cncc23)cn1,?,0
COc1ccc(OC)c([S+](=O)([O-])c2nnn3c2nc(N2CCC(F)CC2)c2ccccc23)c1,50µM,0
CS(=O)(=O)c1ncc(Cl)c(C(=O)N2CCN(c3cccc(Cl)c3)CC2)n1,0,-26
COc1cccc(-c2ccc(CN3CCCC(c4nc5ccc(C)cc5c(=O)[nH]4)C3)cc2)c1 (stereo not drawn),35µM!,0
COCc1cn2c(=O)n(C)cc(-c3ccnc(OC)c3)c2n1,31.6µM,0
COc1cc2nc(Nc3ccc(C)c(C)c3)nc(N)c2cc1OC,?,0
COCCn1ncc(N2CCC(NC(=O)c3cc(C)cc(C)c3)CC2)cc1=O,0,0
Cc1nn(-c2ccccc2)c2c1C(C)N(C1CCCN([S+](=O)([O-])C(C)C)C1)C2=O (stereo not drawn),-,0
